IL1B NFkB pot = enhances IL-1B driven NFkB nuclear translocation | HUVEC IL-1B NFkB p65 nuclear translocation imaging | AID 819 | activation, % at 2 µM | 94,000 tested, 0.3% active;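 active = activation above 40%, about the mean plus 3 SD, also judged a hit on visual image review; inconclusive = activation above 40% but not a hit on visual review; inactive = activation not above 40% and no visual hit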;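 also: percent activation is computed from the nuclear over cytoplasmic p65 intensity ratio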
HUVEC tox IL1B = toxic to HUVEC cells under IL-1B stimulation | HUVEC cell count loss, Hoechst imaging, IL-1B stimulated | cell count reduction, % at 2 µM | 94,000 tested, 0.41% active | AID 845;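 active = cell count reduction more than 3 SD above the screen-wide mean, cut at about 70% in these data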
JNK3 blocker = blocks human JNK3 kinase activity; P53779; inhibition, % at 8 µM; 60,000 tested, 0.61% active; purified JNK3 kinase activity, HTS; AID 746; in the data active = inhibition above about 17%
Pyk2 oligo antag = Pyk2 (human) oligomerization antagonism; Q293 cells, Pyk2 FERM NanoBiT luminescence; hits give low values; z-score (the deposit names both 25 µM and 10 µM); Q14289; 99,000 tested, 0.83% active;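 active = Z-score of -3 or lower, scaled per plate to the spread of control and sample wells; inactive = z-score above -3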;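 also: negative z-score means lost luminescence so less FERM oligomerization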
FAK inh = FAK (human) kinase inhibition; 97,000 tested, 0.84% active; Q05397; biochemical FAK kinase activity assay; AID 727; inhibition, %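 (tested at 7 µM)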; in the data active = inhibition above about 19%
Target sequence (Q05397 whole entry, looked up): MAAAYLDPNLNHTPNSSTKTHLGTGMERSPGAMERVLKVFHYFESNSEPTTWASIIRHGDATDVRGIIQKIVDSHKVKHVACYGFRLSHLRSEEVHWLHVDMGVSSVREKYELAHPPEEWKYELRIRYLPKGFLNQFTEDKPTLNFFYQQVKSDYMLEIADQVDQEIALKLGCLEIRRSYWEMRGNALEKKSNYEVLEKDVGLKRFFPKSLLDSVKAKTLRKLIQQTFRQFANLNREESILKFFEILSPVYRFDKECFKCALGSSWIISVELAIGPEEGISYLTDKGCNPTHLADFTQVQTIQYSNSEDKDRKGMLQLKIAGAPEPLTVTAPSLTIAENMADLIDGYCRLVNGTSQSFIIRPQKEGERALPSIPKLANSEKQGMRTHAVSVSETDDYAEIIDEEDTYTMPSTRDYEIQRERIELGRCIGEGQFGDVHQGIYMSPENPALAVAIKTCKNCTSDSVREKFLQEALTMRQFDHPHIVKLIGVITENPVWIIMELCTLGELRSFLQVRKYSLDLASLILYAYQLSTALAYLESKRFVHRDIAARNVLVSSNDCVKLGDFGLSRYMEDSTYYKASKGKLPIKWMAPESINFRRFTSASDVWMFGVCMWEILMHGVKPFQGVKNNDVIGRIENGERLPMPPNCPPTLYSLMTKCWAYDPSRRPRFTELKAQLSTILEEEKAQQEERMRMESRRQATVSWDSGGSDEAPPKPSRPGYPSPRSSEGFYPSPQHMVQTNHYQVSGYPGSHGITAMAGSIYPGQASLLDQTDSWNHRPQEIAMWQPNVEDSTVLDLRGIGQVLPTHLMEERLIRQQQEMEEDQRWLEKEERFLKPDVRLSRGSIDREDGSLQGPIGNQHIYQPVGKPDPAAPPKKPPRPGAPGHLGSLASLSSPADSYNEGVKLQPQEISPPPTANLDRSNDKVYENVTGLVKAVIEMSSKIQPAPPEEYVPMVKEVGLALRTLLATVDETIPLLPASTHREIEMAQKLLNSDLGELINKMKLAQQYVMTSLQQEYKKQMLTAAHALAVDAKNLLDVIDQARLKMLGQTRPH
NFkB transloc inh = blocks IL-1B driven NFkB nuclear translocation in HUVEC cells; AID 796; inhibition, % at 2 µM; HUVEC IL-1B NFkB p65 nuclear translocation imaging; 94,000 tested, 0.43% active;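 active = inhibition above about 30% together with a positive call from visual inspection of the well image, limit read from the data; inconclusive = inhibition above a set limit but visual check negative; inactive = inhibition not above a set limit, visual check negative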;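 also: nuclear over cytoplasmic p65 intensity ratio measured by imaging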
Hits are given with their value. The list is not random: actives were taken first. Their share in the collection is about 2.4%.

O=c1nc(-c2ccccc2)c2cc(Cl)ccc2[nH]1 was read as IL1B NFkB pot inactive, HUVEC tox IL1B inactive, JNK3 blocker inactive, Pyk2 oligo antag inactive, FAK inh inactive and NFkB transloc inh inactive.
For CC(C)Cn1cnc2c1c(=O)n(CC(=O)Nc1ccc3c(c1)OCO3)c(=O)n2Cc1ccccc1 the results were IL1B NFkB pot inactive, HUVEC tox IL1B 72, JNK3 blocker inactive, Pyk2 oligo antag inactive, FAK inh inactive and NFkB transloc inh 33.
`CN(C)c1ccc(/C=C2\C(=O)N(c3ccc([N+](=O)[O-])cc3)N=C2N2CCOCC2)cc1` gave IL1B NFkB pot inactive, HUVEC tox IL1B inactive, FAK inh 20 and NFkB transloc inh inactive.
Screening CS(=O)(=O)c1cc([N+](=O)[O-])c(Sc2nc3ccccc3[nH]2)c([N+](=O)[O-])c1 returned IL1B NFkB pot inactive, HUVEC tox IL1B inactive, Pyk2 oligo antag inactive, FAK inh inactive and NFkB transloc inh inactive.
Screening CSCCC(Nc1ncnc2ccc(Br)cc12)C(=O)O (centres undefined) returned IL1B NFkB pot inactive, HUVEC tox IL1B inactive, JNK3 blocker 19, Pyk2 oligo antag inactive, FAK inh inactive and NFkB transloc inh inactive.
Screening CCS(=O)(=O)n1nc(-c2ccc(Cl)cc2)nc1SC returned Pyk2 oligo antag inactive and FAK inh inactive.
CCCCn1c(SCC(=O)N2CCOCC2)nnc1-c1ccoc1C was read as IL1B NFkB pot inactive, HUVEC tox IL1B 86, Pyk2 oligo antag inactive, FAK inh inactive and NFkB transloc inh inactive.
For C/C(NC1CCCC1)=C(/C#N)C(N)=O the results were IL1B NFkB pot inactive, HUVEC tox IL1B inactive, JNK3 blocker 32, Pyk2 oligo antag inactive, FAK inh inactive and NFkB transloc inh inactive.
O=C(NC1CCCCC1)C(c1cccs1)N(Cc1cccs1)C(=O)c1cccs1 (centres undefined) was read as IL1B NFkB pot inactive, HUVEC tox IL1B inactive, Pyk2 oligo antag -3.9, FAK inh inactive and NFkB transloc inh inactive.
N#Cc1c(NC(=O)Cn2c(=O)oc3ccccc32)oc(-c2ccccc2)c1-c1ccccc1 was read as IL1B NFkB pot inactive, HUVEC tox IL1B inactive, JNK3 blocker inactive, Pyk2 oligo antag -3.8, FAK inh inactive and NFkB transloc inh inactive.
For COc1ccc(C(=O)c2ccc(OC)c(N)c2)cc1N the results were IL1B NFkB pot 70, HUVEC tox IL1B inactive, JNK3 blocker inactive, Pyk2 oligo antag inactive, FAK inh inactive and NFkB transloc inh inactive.
Screening Cc1cc(C)c(S(=O)(=O)/N=C2\C=CC(=O)C(Cl)=C2)c(C)c1 returned IL1B NFkB pot inactive, HUVEC tox IL1B inactive, Pyk2 oligo antag inactive, FAK inh inactive and NFkB transloc inh 31.
CCNC(=S)N/N=C1\C(=O)c2cccc3cccc1c23 was read as IL1B NFkB pot inactive, HUVEC tox IL1B inactive, Pyk2 oligo antag inactive, FAK inh inactive and NFkB transloc inh inactive.
For CN1C=CC2=C(C#N)C(N)C(C#N)(C#N)C(c3ccccc3)C2C1 (centres undefined) the results were IL1B NFkB pot inactive, HUVEC tox IL1B inactive, Pyk2 oligo antag -3.7, FAK inh inactive and NFkB transloc inh inactive.
COc1ccc(S(=O)(=O)Nc2ccc(O)c(Sc3ncn[nH]3)c2)cc1 was read as IL1B NFkB pot inactive, HUVEC tox IL1B inactive, Pyk2 oligo antag inactive, FAK inh inactive and NFkB transloc inh inactive.
Screening Cc1ccc(Nc2cc(=O)oc3ccccc23)c(C)c1 returned IL1B NFkB pot inactive, HUVEC tox IL1B inactive, Pyk2 oligo antag inactive, FAK inh inactive and NFkB transloc inh inactive.
`Cc1ccc(NC(=O)c2cc3c(s2)CCC3)cc1S(=O)(=O)N1CCOCC1` gave IL1B NFkB pot inactive, HUVEC tox IL1B inactive, Pyk2 oligo antag -3.2, FAK inh inactive and NFkB transloc inh inactive.
COCCN1Cc2cccc(C(=O)NCc3ccc4c(c3)OCO4)c2C1=O was read as JNK3 blocker 23.
O=C(N/N=C/c1ccc([N+](=O)[O-])s1)c1cccc(Br)c1 was read as IL1B NFkB pot inactive, HUVEC tox IL1B inactive, Pyk2 oligo antag inactive, FAK inh 21 and NFkB transloc inh inactive.
COc1ccc(C2C(C(=O)NCc3ccco3)CCC(=O)N2c2ccc(OC)cc2)cc1 (centres undefined) was read as IL1B NFkB pot inactive, HUVEC tox IL1B inactive, JNK3 blocker 17, Pyk2 oligo antag inactive, FAK inh inactive and NFkB transloc inh inactive.
For OCCNc1ncnc2c1c(-c1ccccc1)c(-c1ccccc1)n2Cc1ccco1 the results were IL1B NFkB pot inactive, HUVEC tox IL1B inactive, JNK3 blocker inactive, Pyk2 oligo antag -3.3, FAK inh inactive and NFkB transloc inh inactive.
For COc1ccccc1N(CC(=O)NCC1CCCO1)C(=O)CNS(=O)(=O)c1ccc(C)cc1 (centres undefined) the results were IL1B NFkB pot inactive, HUVEC tox IL1B inactive, Pyk2 oligo antag inactive, FAK inh inactive and NFkB transloc inh inactive.
Screening CCOC(=O)C1=C(C)Nc2ncnn2C1c1cc(Br)ccc1F (centres undefined) returned JNK3 blocker inactive and Pyk2 oligo antag inactive.
For COc1ccc2c(Cl)c(C(N)=O)sc2c1 the results were JNK3 blocker 18 and Pyk2 oligo antag inactive.
Screening O=C(CCc1nc(-c2ccccc2F)no1)Nc1ccc(Oc2ccccc2)cc1 returned IL1B NFkB pot inactive, HUVEC tox IL1B inactive, JNK3 blocker inactive, Pyk2 oligo antag inactive, FAK inh inactive and NFkB transloc inh inactive.
Screening CCc1ccc(C(=O)/C=C/c2ccc([N+](=O)[O-])o2)cc1 returned IL1B NFkB pot inactive, HUVEC tox IL1B inactive, Pyk2 oligo antag inactive, FAK inh inactive and NFkB transloc inh 44.
For COc1ccc(Cl)cc1-c1n[nH]c(=S)o1 the results were IL1B NFkB pot inactive, HUVEC tox IL1B inactive, JNK3 blocker 37, Pyk2 oligo antag inactive, FAK inh inactive and NFkB transloc inh inactive.
Screening COCCN1C(=O)c2ccccc2C(C(=O)N2CCN(c3ccccc3)CC2)C1c1ccc(F)cc1 (centres undefined) returned IL1B NFkB pot inactive, HUVEC tox IL1B inactive, Pyk2 oligo antag inactive, FAK inh inactive and NFkB transloc inh inactive.
C=CCNC(=S)NNC(=O)c1cccn(Cc2cccc(Cl)c2)c1=O was read as IL1B NFkB pot inactive, HUVEC tox IL1B inactive, Pyk2 oligo antag inactive, FAK inh inactive and NFkB transloc inh inactive.
Screening COc1cccc(C(=O)OCn2nnc3ccccc3c2=O)c1 returned IL1B NFkB pot inactive, HUVEC tox IL1B inactive, Pyk2 oligo antag inactive, FAK inh inactive and NFkB transloc inh inactive.
Screening CC(Oc1ccc(Cl)cc1Cl)C(=O)Nc1ccc2oc(-c3ccncc3)nc2c1 (centres undefined) returned IL1B NFkB pot inactive, HUVEC tox IL1B inactive, JNK3 blocker inactive, Pyk2 oligo antag -3.2, FAK inh inactive and NFkB transloc inh inactive.
For CCOC(=O)c1ccc(NC(=O)CCc2nc(-c3cccc(C)c3)no2)cc1 the results were IL1B NFkB pot inactive, HUVEC tox IL1B 87, JNK3 blocker inactive, Pyk2 oligo antag inactive, FAK inh inactive and NFkB transloc inh 99.
Cc1oc(-c2ccccc2F)nc1CS(=O)(=O)CC(=O)NCCCc1ccccc1 was read as JNK3 blocker inactive.
For CC1=CC(C)(C)N=C(Nc2ccc(C)cc2)S1 the results were JNK3 blocker inactive and Pyk2 oligo antag inactive.
